# H9c2 protect = myocardial damage modulation in H9c2 cells; H9c2 cardiomyocytes, H2O2 injury protection, ATPLite, 2 h; protection from H2O2 cell death, % at 20 µM; 360,000 compounds, 0.63% hits; AID 588492;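 active = compounds giving at least 50% protection of heart cells from peroxide-induced death in the single-dose screen, raw or plate-pattern-corrected value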;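 note: 0% = DMSO wells with peroxide and 100% = DMSO wells without peroxide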
# FAS-TE inh = inhibitors of human fatty acid synthase thioesterase domain; AID 602261; recombinant FAS-TE, OMFH fluorogenic substrate, fluorescence endpoint; inhibition, % at 15 µM; P49327; 360,000 compounds, 0.67% hits;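 active = compounds whose normalised, plate-corrected inhibition of enzyme fluorescence in the single-dose primary screen is 50% or more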;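 note: 0% = DMSO with enzyme and 100% = substrate without enzyme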
# Target sequence (P49327 whole entry, looked up, the tested form may be a part): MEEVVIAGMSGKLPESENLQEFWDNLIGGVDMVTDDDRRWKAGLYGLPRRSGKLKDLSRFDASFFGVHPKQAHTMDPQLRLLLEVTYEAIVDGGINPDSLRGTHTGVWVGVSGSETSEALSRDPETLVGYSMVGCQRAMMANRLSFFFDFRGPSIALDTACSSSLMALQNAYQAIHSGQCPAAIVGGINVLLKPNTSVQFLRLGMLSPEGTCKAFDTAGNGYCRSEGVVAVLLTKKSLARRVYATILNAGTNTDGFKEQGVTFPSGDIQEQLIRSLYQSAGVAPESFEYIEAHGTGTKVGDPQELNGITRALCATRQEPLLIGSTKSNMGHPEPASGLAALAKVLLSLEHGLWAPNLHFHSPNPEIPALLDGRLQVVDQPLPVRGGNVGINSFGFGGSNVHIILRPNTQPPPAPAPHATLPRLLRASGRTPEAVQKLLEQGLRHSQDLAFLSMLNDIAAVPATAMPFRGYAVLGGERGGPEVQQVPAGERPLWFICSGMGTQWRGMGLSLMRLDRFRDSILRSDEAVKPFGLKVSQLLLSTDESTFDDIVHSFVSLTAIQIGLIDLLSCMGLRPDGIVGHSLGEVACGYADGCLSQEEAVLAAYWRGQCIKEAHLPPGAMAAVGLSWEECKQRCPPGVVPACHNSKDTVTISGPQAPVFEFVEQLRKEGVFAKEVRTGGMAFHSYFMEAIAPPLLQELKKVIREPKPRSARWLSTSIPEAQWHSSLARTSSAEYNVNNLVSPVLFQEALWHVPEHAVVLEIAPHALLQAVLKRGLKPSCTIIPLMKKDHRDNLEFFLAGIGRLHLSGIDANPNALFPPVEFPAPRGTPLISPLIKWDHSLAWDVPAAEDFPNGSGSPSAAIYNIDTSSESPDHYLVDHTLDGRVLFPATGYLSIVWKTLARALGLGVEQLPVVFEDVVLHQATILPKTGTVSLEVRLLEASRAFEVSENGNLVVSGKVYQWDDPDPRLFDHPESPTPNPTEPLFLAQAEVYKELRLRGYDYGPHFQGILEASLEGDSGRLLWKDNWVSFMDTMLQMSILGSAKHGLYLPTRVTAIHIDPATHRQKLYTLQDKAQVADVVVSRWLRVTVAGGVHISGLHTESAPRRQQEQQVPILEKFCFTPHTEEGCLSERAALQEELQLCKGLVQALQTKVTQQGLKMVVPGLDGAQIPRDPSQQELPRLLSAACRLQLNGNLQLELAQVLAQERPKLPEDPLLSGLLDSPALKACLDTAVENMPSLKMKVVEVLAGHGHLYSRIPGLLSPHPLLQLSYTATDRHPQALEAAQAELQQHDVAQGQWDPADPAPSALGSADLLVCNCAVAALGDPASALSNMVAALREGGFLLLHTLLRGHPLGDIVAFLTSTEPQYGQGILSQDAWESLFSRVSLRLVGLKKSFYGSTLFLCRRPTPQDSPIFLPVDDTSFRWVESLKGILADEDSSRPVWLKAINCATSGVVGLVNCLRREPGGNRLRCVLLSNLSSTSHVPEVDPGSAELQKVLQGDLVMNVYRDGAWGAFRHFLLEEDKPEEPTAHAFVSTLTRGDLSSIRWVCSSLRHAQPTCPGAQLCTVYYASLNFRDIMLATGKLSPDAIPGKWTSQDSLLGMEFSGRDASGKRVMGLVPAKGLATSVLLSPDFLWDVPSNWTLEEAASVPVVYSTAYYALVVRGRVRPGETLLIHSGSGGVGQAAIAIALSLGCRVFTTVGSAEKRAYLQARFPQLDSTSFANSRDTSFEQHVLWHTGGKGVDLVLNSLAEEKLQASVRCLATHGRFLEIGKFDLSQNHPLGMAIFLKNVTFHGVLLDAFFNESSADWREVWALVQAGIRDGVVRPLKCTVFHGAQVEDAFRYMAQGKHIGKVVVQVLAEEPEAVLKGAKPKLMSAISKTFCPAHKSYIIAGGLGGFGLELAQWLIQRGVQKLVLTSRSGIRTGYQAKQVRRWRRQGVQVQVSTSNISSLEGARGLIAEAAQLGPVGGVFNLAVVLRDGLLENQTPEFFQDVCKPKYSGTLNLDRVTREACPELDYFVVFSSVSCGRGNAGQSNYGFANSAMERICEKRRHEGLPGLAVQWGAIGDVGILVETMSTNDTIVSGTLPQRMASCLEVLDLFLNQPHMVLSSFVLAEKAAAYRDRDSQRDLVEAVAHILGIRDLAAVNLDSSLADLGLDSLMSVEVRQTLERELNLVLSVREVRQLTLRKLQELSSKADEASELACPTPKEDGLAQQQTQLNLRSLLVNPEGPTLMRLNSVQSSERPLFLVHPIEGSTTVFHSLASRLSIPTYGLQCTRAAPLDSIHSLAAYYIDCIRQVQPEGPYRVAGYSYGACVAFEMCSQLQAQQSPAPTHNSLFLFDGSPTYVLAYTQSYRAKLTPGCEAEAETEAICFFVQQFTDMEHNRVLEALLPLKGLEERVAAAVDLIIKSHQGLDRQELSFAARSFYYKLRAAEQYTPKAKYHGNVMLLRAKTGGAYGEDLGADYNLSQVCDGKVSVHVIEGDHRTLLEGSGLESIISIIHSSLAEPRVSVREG
# CRFBP-R2 agonist = CRF-BP/CRF-R2 complex agonism | HEK293 CRF-R2/CRF-BP, calcium dye fluorescence (FLIPR); percent of saturating CRF peptide response | activation, % at 13.2 µM | 350,000 compounds, 0.46% hits | AID 588473;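 active = activation of at least 50%, plus an integration ratio under a set limit after plate pattern correction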;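 note: plate controls were neutral control wells without compound for no effect and CRF at EC100 for full effect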
# PfG6PD inh = PfG6PD (Plasmodium falciparum) enzyme inhibition | PfGluPho enzyme, NADPH resazurin-diaphorase fluorescence | inhibition, % at 20 µM | 350,000 compounds, 0.78% hits | AID 504690;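 active = inhibition reaching at least a set limit at 20 µM in the primary screen, cut at about 59% in these data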;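 note: 0% = DMSO wells with substrate and 100% = DMSO wells lacking glucose-6-phosphate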
# aDG glyco up = alpha-DG glycosylation activation; Pro5-aDG cells, alpha-DG glycosylation AlphaScreen (IIH6); 0% Pro5, 100% B10-LARGE cell signal; activation, % at 10 µM; 360,000 compounds, 0.22% hits; AID 624168;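 active = activation of at least 8% versus controls, or a plate z-score of at least 8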;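 note: Pro5 are CHO cells carrying HIG-tagged alpha-DG that lacks glycosylation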
# CRFR2-BP antag = CRF-BP/CRF-R2 complex antagonism; HEK293 CRF-R2/CRF-BP, CRF-induced calcium fluorescence; inhibition, % at 11.8 µM; 350,000 compounds, 0.59% hits;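 active = inhibition of the ligand-induced calcium signal above about 50% at the single tested concentration, limit read from the data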
# FAS-TE inh conf = confirmation of human fatty acid synthase thioesterase inhibitors; 2,300 compounds, 45% hits; inhibition, % at 15 µM; recombinant FAS-TE, OMFH fluorogenic substrate, fluorescence; shares compounds with FAS-TE inh;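 active = compounds inhibiting the enzyme by at least 50% at 15 µM in any one of the replicates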;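 note: 0% = enzyme with DMSO only and 100% = wells lacking enzyme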
# * hit, by the source's call; . = not tested or not shown. A selection: hits, their analogues and other compounds. The true share with any hit is near 3.2%.
SMILES,H9c2 protect,FAS-TE inh,CRFBP-R2 agonist,PfG6PD inh,aDG glyco up,CRFR2-BP antag,FAS-TE inh conf
CC(=O)N1N=C(c2cccc([N+](=O)[O-])c2)OC1c1cccc(Br)c1 (stereo unspecified),-2,54*,1,-11,0,2,60*
O=C(OCC(=O)N1CCN(C(=O)c2ccco2)CC1)c1cc(-c2ccc(Cl)c(Cl)c2Cl)nc2ccccc12,0,18,7,33,0,-18,.
Cc1ccccc1CSc1ccc(S(=O)(=O)N2CCCC2)cn1,-7,29,0,19,0,-7,.
O=C(Oc1cccc(/C=N/Nc2nc(Nc3ccccc3)nc(N3CCOCC3)n2)c1)c1ccco1,39,62*,1,9,0,-33,36
CC(C)n1c(N2CCN(CC(=O)Nc3ccc4c(c3)OCCO4)CC2)nc2ccccc21,0,-3,-1,0,0,16,.
NS(=O)(=O)c1ccc(N/N=C/c2ccc(C(=O)O)cc2)c([N+](=O)[O-])c1,8,-5,-2,11,0,-8,.
CCOc1ccccc1N(CC(=O)N1CCCCCC1)S(=O)(=O)c1ccc(C)cc1,3,8,31,-10,1,-30,.
Cc1cccc(C2NC(=O)c3c(sc(C)c3C)N2)c1O (stereo unspecified),4,-4,1,14,0,-25,.
CCC(C)c1ccc2oc(-c3ccc(NC(=O)Cn4cnc5c(=O)n(C)c(=O)n(C)c54)cc3)nc2c1 (stereo unspecified),-11,73*,0,-9,1,-13,6
COc1ccc(N(C(=O)CCl)C(C(=O)NCCc2ccccc2)c2cccs2)cc1Cl (stereo unspecified),-19,64*,1,-1,0,-81,33*
O=C(/C=C/c1cn(CC(O)CN2CCCCC2)c2ccccc12)c1ccccc1 (stereo unspecified),-3,-14,8,9,1,-18,.
Cn1c(O)c(N=NC(=O)CNC(=O)/C=C/c2ccccc2)c2ccccc21,12,0,-5,-4,0,6,.
CC(=O)NCCn1c(SCc2cccc([N+](=O)[O-])c2)nc2ccccc2c1=O,19,53*,-4,6,0,-15,12
C[C@H](CO)N1C[C@H](C)[C@@H](CN(C)C(=O)NC2CCCCC2)Oc2c(NC(=O)Nc3ccc4c(c3)OCO4)cccc2C1=O,18,82*,6,7,0,-10,85*
Cc1nc2ccc(NC(=O)c3cc([N+](=O)[O-])cc([N+](=O)[O-])c3Cl)cc2s1,-12,70*,1,32,0,29,89*
C[C@H]1CC[C@@]2(O[C@H](CCO)C[C@@H](O)[C@@H]2O)O1,-1,-10,0,-11,0,4,.
CC1(C)CC(=O)C=C(c2ccc(COC(=O)Cc3ccccc3)cc2)C1=O,2,73*,-1,17,0,-12,19
O=C(C1=NN(c2ccccc2)C2C(=O)N(c3ccccc3Cl)C(=O)C12)c1ccccc1 (stereo unspecified),4,52*,135*,-33,0,-138,-17
C[C@]12C(=O)N(c3cccc(F)c3)C(=O)N1[C@H]1c3ccccc3OC[C@@H]1[C@H]2c1ccccc1,-6,68*,1,13,0,-4,39
CC(C)(C)N1C(=O)[C@H]2[C@@H](c3ccc(Br)cc3)N3C(=O)N(c4cccc(Cl)c4)C(=O)[C@@]3(Cc3ccccc3)[C@H]2C1=O,4,96*,6,-2,2,-6,6
COc1cc(C)ccc1S(=O)(=O)NC(=O)C1(C)CCN1C(=O)c1ccc(C(F)(F)F)nc1C (stereo unspecified),10,-9,.,.,0,.,.
Cc1nc(Nc2cc(F)ccc2C)c2nnn(Cc3ccccc3)c2n1,3,15,0,10,0,-5,.
CCCCSc1nc2ccc(Nc3nc(N4CCOCC4)nc(N4CCOCC4)n3)cc2s1,10,86*,0,5,0,-18,42
Cc1ccc(C(=O)N/C(=C\c2cccc([N+](=O)[O-])c2)C(=O)Nc2cccc(C(=O)O)c2)cc1,1,55*,0,-3,0,6,60*
COc1cccc2cc(C(=O)NCCC3=CCCCC3)c(=O)oc12,0,59*,-1,12,0,6,27
SMILES,H9c2 protect,FAS-TE inh,CRFBP-R2 agonist,PfG6PD inh,aDG glyco up,CRFR2-BP antag,FAS-TE inh conf
CCCCC(=O)N/N=C/c1cc([N+](=O)[O-])ccc1N1CCOCC1,5,66*,-4,-16,0,3,74*
CC(=O)Nc1cccc(NC(=O)C(=O)c2cn(CC(=O)N3CCCC3)c3ccccc23)c1,2,-5,-2,7,0,-1,.
Nc1c2ccccc2nc2ccccc12,-5,-6,-2,-11,0,4,.
COc1ccc(NC(=O)c2cccc(Oc3ccc([N+](=O)[O-])cc3Cl)c2)cc1,-11,52*,1,11,0,1,9
Cc1cccc([C@@H]2[C@@H]3C(=O)N(Cc4ccccc4)C(=O)[C@@H]3[C@]3(CC(C)C)C(=O)N(c4cccc(Cl)c4)C(=O)N23)c1,-7,72*,1,4,1,-14,27
CCOC(=O)c1ccc(NC(=S)N2CCSC2c2ccc(OC)cc2)cc1 (stereo unspecified),-6,22,37,12,0,-48,.
CCCC(=O)Nc1ccc(-c2nc3cc(C)ccc3o2)cc1,-13,10,0,12,0,-10,.
Cc1cc(=O)oc2cc(OCC(=O)N3CCCc4ccccc43)ccc12,23,4,-3,2,0,-12,.
O=C(NCCN1CCOCC1)c1cc(-c2ccccc2)nc2ccccc12,4,-7,3,-6,0,-8,.
O=C(COC(=O)c1cc([N+](=O)[O-])ccc1N1CCOCC1)c1ccccc1,12,63*,-2,12,0,-13,71*
N#C/C(=C/c1ccc2c(c1)OCO2)C(=O)NCCc1c[nH]c2ccccc12,3,52*,-1,10,0,-19,34
CCCCCCCCCCCCCCCCCCNc1ccn(C2OC(COP(=O)(O)OCC3OC(n4cc(F)c(=O)[nH]c4=O)CC3O)C(O)C2O)c(=O)n1 (stereo unspecified),-2,55*,21,-25,0,20,27

# Compound activity deposited in PubChem BioAssay by Sanford-Burnham Center for Chemical Genomics.
